Test results from PubChem BioAssay (NCI).
About 83,000 compounds went through this panel and 20% of them were active in at least one assay; those are over-represented in the sample as a whole.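 In brief: 96-well plates, 48 h treatment, single concentration, percent growth endpoint.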 Active and inactive are the calls of the source. The calls were made as follows: active = growth percent below 10; inactive = the rest.

Tests used:
Experiment in all cases: NCI-60 one-dose screen, 48 h (100 = growth as untreated, 0 = no growth, -100 = all killed)
Conditions in all cases: 10 µM
DU-145 prostate = test system: DU-145 prostate
K-562 leukemia = test system: K-562 leukemia
MALME-3M melanoma = test system: MALME-3M melanoma
MDA-MB-231 breast = test system: MDA-MB-231 breast
SF-268 CNS = test system: SF-268 CNS
SF-295 CNS = test system: SF-295 CNS
SF-539 CNS = test system: SF-539 CNS
UACC-257 melanoma = test system: UACC-257 melanoma
M14 melanoma = test system: M14 melanoma

Measured: growth

O=C(Nc1ccc(Cl)c(C(F)(F)F)c1)c1cncc(C#Cc2cnc3ccc(N4CCOCC4)nn23)c1
inactive: DU-145 prostate 20.6% | K-562 leukemia 13.3% | M14 melanoma 11.3%
active: MALME-3M melanoma -39.8% | MDA-MB-231 breast -44.6% | SF-268 CNS 7.89% | SF-295 CNS 5.28% | SF-539 CNS -42% | UACC-257 melanoma 6.55%

Cc1ccc(/C=C/C(=O)c2ccc(NC(=O)CSc3nnc(-c4c[nH]c5ccccc45)n3-c3ccccc3)cc2)c(C)c1
inactive: DU-145 prostate 41.1% | K-562 leukemia 35.4% | MDA-MB-231 breast 21.9% | SF-268 CNS 72.3% | SF-295 CNS 66.1% | UACC-257 melanoma 90.2% | M14 melanoma 53.5%
active: MALME-3M melanoma -71.7% | SF-539 CNS -95.3%

CN1CCN(c2ccc(C(=O)/C=C/c3ccc(OC(F)F)cc3)cc2)CC1
inactive: DU-145 prostate 57.8% | MALME-3M melanoma 84.1% | MDA-MB-231 breast 41.5% | SF-268 CNS 81% | SF-295 CNS 47.4% | UACC-257 melanoma 68.7% | M14 melanoma 31.6%
active: K-562 leukemia 6.23% | SF-539 CNS -39.8%

CC(C)Sc1nc(NC2CC2)c(C#N)c(-c2ccccc2)n1
inactive: DU-145 prostate 86.2% | K-562 leukemia 90% | MALME-3M melanoma 104% | MDA-MB-231 breast 58.9% | SF-268 CNS 61% | SF-295 CNS 54.9% | SF-539 CNS 42% | UACC-257 melanoma 103% | M14 melanoma 117%

COc1ccc(-c2nc(-c3ccccc3)c(-c3ccccc3)n2-c2ccc(S(=O)(=O)Nc3ncccn3)cc2)cc1OC
inactive: DU-145 prostate 89% | K-562 leukemia 76.8% | MALME-3M melanoma 106% | MDA-MB-231 breast 62.2% | SF-268 CNS 82.9% | SF-295 CNS 46.5% | SF-539 CNS 67.2% | UACC-257 melanoma 113% | M14 melanoma 93.9%

CC1(c2ccccc2)NC(=O)N(CC(=O)Nc2ccc(C(=O)/C=C/c3ccccc3)cc2)C1=O (stereo not drawn)
inactive: DU-145 prostate 62.1% | K-562 leukemia 22.4% | MALME-3M melanoma 77.6% | MDA-MB-231 breast 67.7% | SF-268 CNS 52.2% | SF-295 CNS 50.9% | SF-539 CNS 43.3% | UACC-257 melanoma 63.5% | M14 melanoma 48.2%

CC1CC(c2ccc(N(C)C)cc2)=NN1c1nc(O)c(C2=c3cc(Br)ccc3=NC2=O)s1 (stereo not drawn)
inactive: DU-145 prostate 93.7% | K-562 leukemia 61.9% | MALME-3M melanoma 99.4% | MDA-MB-231 breast 99.8% | SF-268 CNS 91.7% | SF-295 CNS 68.9% | SF-539 CNS 92.3% | UACC-257 melanoma 91.2% | M14 melanoma 84.8%
